Records with an inconclusive call do not appear. The source made the active and inactive calls. Unless noted, calls come from the whole dose curve.
Legend:
[1] = qHTS assay to identify small molecule agonists of the vitamin D receptor (VDR) signaling pathway - cell viability counter screen (AID 743224; active = well fitted curve in the direction sought with a large enough effect in the repeat runs; an effect the other way counts as inactive or inconclusive; note: series mostly up to about 63 µM; % is set by controls: 0 for no effect and ±100 for the full control effect; nearly all actives have a fitted effect of over 50% in size)
Method in brief: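 Compounds were pin-transferred onto VDR-bla cells plated 4 h earlier; following 16 h incubation at 37C, cell viability was quantified by CellTiter-Glo luminescence after 30 min at room temperature.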

[2] = qHTS assay to identify small molecule antagonists of the vitamin D receptor (VDR) signaling pathway - cell viability counter screen (AID 743225; active = well fitted curve in the direction sought with a large enough effect in the repeat runs; an effect the other way counts as inactive or inconclusive; note: % is set by controls: 0 for no effect and ±100 for the full control effect; nearly all actives have a fitted effect of over 50% in size)
Method in brief: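 Cells (VDR-UAS-bla HEK 293T) are plated, rested 4 h at 37C, dosed with compound and 3 nM final 1-alpha,25-dihydroxy vitamin D3, and incubated 16 h. Viability is taken from CellTiter-Glo luminescence in the reporter wells.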

[3] = qHTS assay to identify small molecule agonists of the NFkB signaling pathway (AID 1159509; active = well fitted curve in the direction sought with a large enough effect in the signal ratio in the repeat runs, not every such curve was filed as active; the % refers to the signal ratio; note: series mostly up to about 61 µM; % is set by controls: 0 for no effect and ±100 for the full control effect)
Method in brief: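 Readout: FRET fluorescence, 405 nm excitation, 460/530 nm emission; beta-lactamase expression disrupts FRET. Cells: ME-180 stably carrying NF-kB-driven bla reporter. Compound exposure 5 hr, 37 C, 5% CO2.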

[4] = qHTS assay to identify small molecule agonists of the NFkB signaling pathway - cell viability counter screen (AID 1159515); note: series mostly up to about 61 µM; % is set by controls: 0 for no effect and ±100 for the full control effect; nearly all actives have a fitted effect of over 55% in size
Method in brief: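 Parallel cytotoxicity counter screen in ME-180 cells carrying an NFkB-response-element beta-lactamase reporter, 2,000 cells/well. Compound exposure lasted 5 hr at 37 C, 5% CO2. Cell viability was quantified by CellTiter-Glo luminescence.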

[5] = qHTS assay to identify small molecule agonists of the endoplasmic reticulum stress response signaling pathway (AID 1159516; active = well fitted activation curve with a large enough effect in the signal ratio in the repeat runs, not every such curve was filed as active; the % refers to the signal ratio; note: % is set by controls: 0 for no effect and ±100 for the full control effect)
Method in brief: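 Using a HeLa line with an ESRE-driven beta-lactamase gene, agonist activity was measured by FRET substrate fluorescence (460 and 530 nm emission) after cells were treated with compounds for 5 hr at 37 C and 5% CO2.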

[6] = qHTS assay to identify small molecule agonists of the endoplasmic reticulum stress response signaling pathway - cell viability counter screen (AID 1159517);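 note: HeLa cells carrying an ER stress response element beta-lactamase reporter; series mostly up to about 61 µM; % is set by controls: 0 for no effect and ±100 for the full control effect; nearly all actives have a fitted effect of over 50% in size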
Method in brief: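 After overnight attachment, ESRE-bla HeLa cells were treated with Tox21 library compounds for 5 hr. CellTiter-Glo luminescence, read 30 min post-addition at room temperature, reported viability.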

[7] = qHTS assay to identify small molecule antagonists of the retinoid-related orphan receptor gamma (ROR-gamma) signaling pathway - cell viability counter screen (AID 1159520; active = well fitted curve in the direction sought with a large enough effect in the repeat runs; an effect the other way counts as inactive or inconclusive; note: % is set by controls: 0 for no effect and ±100 for the full control effect; nearly all actives have a fitted effect of over 50% in size)
Method in brief: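 Cytotoxicity was read from cellular ATP (CellTiter-Glo luminescence) after 16 hr at 37 C with 1 uM doxycycline induction. The inducer was added 2 hr after compound transfer to Tet-on ROR gamma CHO cells.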

[8] = molecular target: Nuclear receptor ROR-gamma (Homo sapiens) (UniProt P51449); experiment: qHTS assay to identify small molecule antagonists of the retinoid-related orphan receptor gamma (ROR-gamma) signaling pathway (AID 1159521; active = well fitted curve in the direction sought with a large enough effect in the repeat runs; an effect the other way counts as inactive or inconclusive)
Method in brief: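 RORγ antagonism is scored from reduced reporter luminescence in Tet-on CHO cells. Induction used 1 uM final doxycycline hyclate for 16 h at 37 C, following a 2 h compound exposure.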

[9] = qHTS assay to identify small molecule agonists of the AP-1 signaling pathway - cell viability counter screen (AID 1159525); note: nearly all actives have a fitted effect of over 55% in size
Method in brief: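 Intracellular ATP by Cell Titer Glo luminescence (30 min, RT) in the same ME-180 AP-1-bla wells after the 5 h compound exposure at 37 °C. Normalised to tetra n-octyl ammonium bromide and DMSO controls.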

[10] = qHTS assay to identify small molecule agonists of the AP-1 signaling pathway (AID 1159526); note: % is set by controls: 0 for no effect and ±100 for the full control effect

NCC[C@H](O)C(=O)N[C@@H]1C[C@H](N)[C@@H](O[C@H]2O[C@H](CN)[C@@H](O)[C@H](O)[C@H]2O)[C@H](O)[C@H]1O[C@H]1O[C@H](CO)[C@@H](O)[C@H](N)[C@H]1O
inactive: activity change, negative = cytotoxicity [1] 7.01% [at 0.55 µM] | viability change, negative = cytotoxic [2] 0.0036% [at 0.628 µM] | activation [3] 0.167% [at 0.628 µM] | activity, negative = cytotoxic [4] 8.7% [at 0.628 µM] | activation [5] -0.818% [at 0.628 µM] | activity change, negative = cytotoxicity [6] 6.85% [at 0.628 µM] | activity, negative = cytotoxicity [7] 3.36% [at 0.349 µM] | activity change, negative = inhibition [8] 19% [at 0.35 µM] | viability change, negative = cytotoxic [9] 8.93% [at 0.29 µM] | activation [10] 12.3% [at 0.29 µM]

C[N+](C)(C)CC[N+]1(C)Cc2c(Cl)c(Cl)c(Cl)c(Cl)c2C1
inactive: outcome [1] | outcome [2] | outcome [3] | outcome [4] | outcome [5] | outcome [6] | Potency [7] | Potency [8] | outcome [9] | Potency [10]

N#CC1(O)CCCCC1
inactive: outcome [1] | outcome [2] | outcome [3] | outcome [4] | outcome [5] | outcome [6] | Potency [7] | Potency [8] | outcome [9] | Potency [10]

C[C@H]1O[C@@H](n2cc(F)c(=O)[nH]c2=O)[C@H](O)[C@@H]1O
inactive: outcome [1] | outcome [2] | outcome [3] | outcome [4] | outcome [5] | outcome [6] | Potency [7] | Potency [8] | outcome [9] | Potency [10]

Cc1ccccc1Br
inactive: outcome [1] | outcome [2] | outcome [3] | outcome [4] | outcome [5] | outcome [6] | Potency [7] | Potency [8] | outcome [9] | Potency [10]

COC(=O)c1ccc(C(=O)OC)c(C(=O)OC)c1
inactive: outcome [1] | outcome [2] | outcome [3] | outcome [4] | outcome [5] | outcome [6] | Potency [7] | Potency [8] | outcome [9] | Potency [10]

CCc1cc(S(=O)(=O)O)c2cc(C(C)C)cccc1-2
inactive: outcome [1] | outcome [2] | outcome [3] | outcome [4] | outcome [5] | outcome [6] | Potency [7] | Potency [8] | outcome [9] | Potency [10]

CCC(=O)c1cccc(Cl)c1
inactive: outcome [1] | outcome [2] | outcome [3] | outcome [4] | outcome [5] | outcome [6] | Potency [7] | Potency [8] | outcome [9] | Potency [10]

CC(C)[C@H](N)C(=O)OCCOCn1cnc2c(=O)[nH]c(N)nc21
inactive: outcome [1] | outcome [2] | outcome [3] | outcome [4] | outcome [5] | outcome [6] | Potency [7] | Potency [8] | outcome [9] | Potency [10]

CCCOCC(C)OCC(C)O (stereo not given)
inactive: outcome [1] | outcome [2] | outcome [3] | outcome [4] | outcome [5] | outcome [6] | Potency [7] | Potency [8] | outcome [9] | Potency [10]

Oc1cc(O)c2c(c1)O[C@H](c1ccc(O)c(O)c1)[C@H](O)C2
inactive: outcome [1] | outcome [2] | outcome [3] | outcome [4] | outcome [5] | outcome [6] | Potency [7] | Potency [8] | outcome [9] | Potency [10]

O=C(O)Cc1cc(I)c(Oc2cc(I)c(O)c(I)c2)c(I)c1
inactive: outcome [1] | outcome [2] | outcome [3] | outcome [4] | outcome [5] | outcome [6] | Potency [7] | Potency [8] | outcome [9] | Potency [10]

CC(C)(C)CC(C)(C)N
inactive: outcome [1] | outcome [2] | outcome [3] | outcome [4] | outcome [5] | outcome [6] | Potency [7] | Potency [8] | outcome [9] | Potency [10]

Fc1ccccc1-c1ccccc1
inactive: outcome [1] | outcome [2] | outcome [3] | outcome [4] | outcome [5] | outcome [6] | Potency [7] | Potency [8] | outcome [9] | Potency [10]

O=C(O)/C=C/c1ccc(Cn2ccnc2)cc1
inactive: outcome [1] | outcome [2] | outcome [3] | outcome [4] | outcome [5] | outcome [6] | Potency [7] | Potency [8] | outcome [9] | Potency [10]

NS(=O)(=O)c1cc(C2(O)NC(=O)c3ccccc32)ccc1Cl (stereo not given)
inactive: outcome [1] | outcome [2] | outcome [3] | outcome [4] | outcome [5] | outcome [6] | Potency [7] | Potency [8] | outcome [9] | Potency [10]

COc1ccc(COC=O)cc1
inactive: outcome [1] | outcome [2] | outcome [3] | outcome [4] | outcome [5] | outcome [6] | Potency [7] | Potency [8] | outcome [9] | Potency [10]

CCCCC=O
inactive: outcome [1] | outcome [2] | outcome [3] | outcome [4] | outcome [5] | outcome [6] | Potency [7] | Potency [8] | outcome [9] | Potency [10]

O=C(O)C(O)[C@H](O)[C@@H](O)[C@H](O)[C@H](O)CO (stereo not given in full)
inactive: outcome [1] | outcome [2] | outcome [3] | outcome [4] | outcome [5] | outcome [6] | Potency [7] | Potency [8] | outcome [9] | Potency [10]

Cc1ccc(N)cc1[N+](=O)[O-]
inactive: outcome [1] | outcome [2] | outcome [3] | outcome [4] | outcome [5] | outcome [6] | Potency [7] | Potency [8] | outcome [9] | Potency [10]

CCC(C)OC(=O)N1CCCCC1CCO (stereo not given)
inactive: outcome [1] | outcome [2] | outcome [3] | outcome [4] | outcome [5] | outcome [6] | Potency [7] | Potency [8] | outcome [9] | Potency [10]

O=C(O)c1ccccc1S
inactive: outcome [1] | outcome [2] | outcome [3] | outcome [4] | outcome [5] | outcome [6] | Potency [7] | Potency [8] | outcome [9] | Potency [10]

NC(=O)CCCCC1CCSS1 (stereo not given)
inactive: outcome [1] | outcome [2] | outcome [3] | outcome [4] | outcome [5] | outcome [6] | Potency [7] | Potency [8] | outcome [9] | Potency [10]

COc1ccc(N=[N+]([O-])c2ccc(OC)cc2)cc1
inactive: outcome [1] | outcome [2] | outcome [3] | outcome [4] | outcome [5] | outcome [6] | Potency [7] | Potency [8] | outcome [9] | Potency [10]

OCCCCCCO
inactive: outcome [1] | outcome [2] | outcome [3] | outcome [4] | outcome [5] | outcome [6] | Potency [7] | Potency [8] | outcome [9] | Potency [10]

CC/C=C\CCCCO
inactive: outcome [1] | outcome [2] | outcome [3] | outcome [4] | outcome [5] | outcome [6] | Potency [7] | Potency [8] | outcome [9] | Potency [10]

CO
inactive: outcome [1] | outcome [2] | outcome [3] | outcome [4] | outcome [5] | outcome [6] | Potency [7] | Potency [8] | outcome [9] | Potency [10]

Nc1nc2c(ncn2CCC(CO)CO)c(=O)[nH]1
inactive: outcome [1] | outcome [2] | outcome [3] | outcome [4] | outcome [5] | outcome [6] | Potency [7] | Potency [8] | outcome [9] | Potency [10]

CC(C)COC(=O)c1ccccc1O
inactive: outcome [1] | outcome [2] | outcome [3] | outcome [4] | outcome [5] | outcome [6] | Potency [7] | Potency [8] | outcome [9] | Potency [10]

Cc1c(F)cc2c(=O)c(C(=O)O)cn3c2c1CCC3C (stereo not given)
inactive: outcome [1] | outcome [2] | outcome [3] | outcome [4] | outcome [5] | outcome [6] | Potency [7] | Potency [8] | outcome [9] | Potency [10]

OCC(O)[C@@H](O)[C@H](O)[C@H](O)CO[C@H]1O[C@H](CO)[C@@H](O)[C@H](O)[C@H]1O (stereo not given in full)
inactive: outcome [1] | outcome [2] | outcome [3] | outcome [4] | outcome [5] | outcome [6] | Potency [7] | Potency [8] | outcome [9] | Potency [10]

CCCCCCC(CCCCCCCCCCC(=O)OCC(COC(C)=O)OC(C)=O)OC(C)=O (stereo not given)
inactive: outcome [1] | outcome [2] | outcome [3] | outcome [4] | outcome [5] | outcome [6] | Potency [7] | Potency [8] | outcome [9] | Potency [10]

Nc1ccc2cc(S(=O)(=O)O)ccc2c1
inactive: outcome [1] | outcome [2] | outcome [3] | outcome [4] | outcome [5] | outcome [6] | Potency [7] | Potency [8] | outcome [9] | Potency [10]

O=Cc1ccccc1[N+](=O)[O-]
inactive: outcome [1] | outcome [2] | outcome [3] | outcome [4] | outcome [5] | outcome [6] | Potency [7] | Potency [8] | outcome [9] | Potency [10]

CC(C)N1C(=O)c2ccccc2C1=O
inactive: outcome [1] | outcome [2] | outcome [3] | outcome [4] | outcome [5] | outcome [6] | Potency [7] | Potency [8] | outcome [9] | Potency [10]

CC(C)c1cccc(C(C)C)c1N
inactive: outcome [1] | outcome [2] | outcome [3] | outcome [4] | outcome [5] | outcome [6] | Potency [7] | Potency [8] | outcome [9] | Potency [10]

— PubChem BioAssay (Tox21)
